Most compounds without a hit are left out; they make up all but 1.9% or so of the library.
SK-BR-3 tox 24h = SK-BR-3 proliferation inhibitors. SK-BR-3 viability, CellTiter-Glo ATP luminescence, 24 h; stronger effect = lower value. viability, % at 10 µM. actives 0.47% (n = 41,000). AID 847;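 active = viability at or below the median of all test compounds minus 3 SD, in both replicates if run twice, cut at about 45% in these data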
HER2 expr 66K = lowers expression of human Her2 kinase; SKBR-3 HER2 protein level, AlphaScreen, 18-24 h; stronger effect = lower value; HER2 level % of control, % at 10 µM; actives 0.69% (n = 65,000);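 active = HER2 level under 5% of the carrier-only control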;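 note: lower value means stronger loss of Her2 protein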
S1P1 ag pot = agonists and agonism potentiators of human S1P1 receptor; actives 0.57% (n = 56,000); AID 449; activation, % at 9.5 µM; S1P1 CRE-bla cells, forskolin, beta-lactamase FRET, potentiator mode; S1P1 agonist co-added at EC20, 2 nM; 100% = saturating reference agonist, 0% = basal;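 active = activation above a cutoff set at the mean activation of all tested compounds plus 3 SD, cut at about 54% in these data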;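 note: forskolin at 4 µM as EC80 and the EC20 agonist is SEW2871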
TNAP act mid DEA = activates human TNAP at intermediate phosphate acceptor concentration | P05186 | purified TNAP, CDP-star luminescence, 100 mM DEA, 30 min; stronger effect = higher value; scale: 0 levamisole-inhibited, 1 vehicle-only enzyme | activation factor at 20 µM | 64,000 tested, under 10 active;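 active = activation factor of at least 2 at 20 µM, relative to controls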
Target sequence (P05186 whole entry, looked up): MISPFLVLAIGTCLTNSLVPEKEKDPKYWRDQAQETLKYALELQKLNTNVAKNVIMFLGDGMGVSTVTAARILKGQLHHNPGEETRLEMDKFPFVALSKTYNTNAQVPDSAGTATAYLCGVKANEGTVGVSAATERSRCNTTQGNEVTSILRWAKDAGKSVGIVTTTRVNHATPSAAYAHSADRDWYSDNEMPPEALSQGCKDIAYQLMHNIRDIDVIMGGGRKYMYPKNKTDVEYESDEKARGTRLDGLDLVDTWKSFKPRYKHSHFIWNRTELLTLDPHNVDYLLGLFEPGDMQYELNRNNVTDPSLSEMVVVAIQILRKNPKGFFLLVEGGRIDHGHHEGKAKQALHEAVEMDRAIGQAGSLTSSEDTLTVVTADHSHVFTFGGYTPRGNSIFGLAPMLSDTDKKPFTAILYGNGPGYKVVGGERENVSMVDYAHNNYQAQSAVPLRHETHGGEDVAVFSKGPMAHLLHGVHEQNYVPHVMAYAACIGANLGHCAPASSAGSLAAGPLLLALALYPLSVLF
BAP1 inh = inhibitors of human BAP1 deubiquitinase | recombinant BAP1, Ub-AMC hydrolysis fluorescence kinetic; stronger effect = lower value | activity remaining (% of control), % at 20 µM | actives 0.48% (n = 72,000);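 active = activity remaining at or below 50% of control, provided the compound also passes the data quality filters; inactive = the rest, including low values that fail the filters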
Hsp90 block = displaces geldanamycin probe from tumor Hsp90; NCI-N417 lysate Hsp90, Cy3B-geldanamycin FP displacement; inhibition, % at 30 µM; actives 0.35% (n = 64,000);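 active = inhibition above 50%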
A number is an active result.

Cc1ccc(C2CC(C(F)F)n3ncc(C(=O)Nc4cnn(Cc5ccccc5C)c4)c3N2)cc1 (stereo unspecified) was read as SK-BR-3 tox 24h 32.1, HER2 expr 66K inactive, S1P1 ag pot inactive, TNAP act mid DEA inactive, BAP1 inh inactive and Hsp90 block inactive.
CC(C)Cn1c(N)c(C(=O)CSc2ccc3c(c2)OCCO3)c(=O)n(C)c1=O was read as HER2 expr 66K inactive, S1P1 ag pot 104.5, TNAP act mid DEA inactive, BAP1 inh inactive and Hsp90 block inactive.
`COc1ccc2c(c1)CCc1c(C(=O)Nc3ccc(OC)c(OC)c3)noc1-2` gave SK-BR-3 tox 24h inactive, HER2 expr 66K inactive, S1P1 ag pot 104.3, TNAP act mid DEA inactive, BAP1 inh inactive and Hsp90 block inactive.
`Oc1ccc2ccccc2c1C=NC12CN3CCN(CN(C3)C1)C2` gave SK-BR-3 tox 24h inactive, HER2 expr 66K inactive, S1P1 ag pot inactive, TNAP act mid DEA inactive, BAP1 inh inactive and Hsp90 block 89.
For CCCCCn1c(CN2CCCCC2CC)nc2c1c(=O)n(C)c(=O)n2C (stereo unspecified) the results were HER2 expr 66K -16.7, S1P1 ag pot inactive, TNAP act mid DEA inactive, BAP1 inh inactive and Hsp90 block inactive.
`Nc1c(S(=O)(=O)O)cc(Nc2ccc(Nc3nc(Cl)nc(Nc4ccc(S(=O)(=O)O)cc4)n3)c(S(=O)(=O)O)c2)c2c1C(=O)c1ccccc1C2=O` gave BAP1 inh 7.6 and Hsp90 block inactive.
Screening COc1ccc2c(c1)CCc1c(C(=O)NCCc3ccc(OC)c(OC)c3)noc1-2 returned SK-BR-3 tox 24h inactive, HER2 expr 66K inactive, S1P1 ag pot inactive, TNAP act mid DEA inactive, BAP1 inh inactive and Hsp90 block inactive.
CCn1c(=O)cc(SCC(=O)NCc2ccccn2)c2ccccc21 was read as HER2 expr 66K inactive, S1P1 ag pot inactive, TNAP act mid DEA inactive, BAP1 inh inactive and Hsp90 block inactive.
CNC(=O)CN(C#N)c1nc(N(C)C)nc(N(C)C)n1 was read as SK-BR-3 tox 24h inactive, HER2 expr 66K -20, S1P1 ag pot inactive, TNAP act mid DEA inactive, BAP1 inh inactive and Hsp90 block inactive.
CC1(C)CC(=O)C=C(NCCc2ccc(S(N)(=O)=O)cc2)C1 was read as SK-BR-3 tox 24h inactive, HER2 expr 66K inactive, TNAP act mid DEA inactive, BAP1 inh inactive and Hsp90 block inactive.
COC(=O)c1ccc(S(=O)(=O)N(Cc2cc3cc4c(cc3[nH]c2=O)OCO4)C2CCCCC2)cc1 was read as SK-BR-3 tox 24h inactive, HER2 expr 66K inactive, S1P1 ag pot inactive, TNAP act mid DEA inactive, BAP1 inh 43.2 and Hsp90 block inactive.
For COCCNC(=O)c1cc2c(-c3ccc(Cl)cc3)nn(C)c2s1 the results were HER2 expr 66K inactive, S1P1 ag pot inactive, TNAP act mid DEA inactive, BAP1 inh inactive and Hsp90 block inactive.
Screening OC(c1cccc(OCc2ccccc2)c1)c1nnc(-c2ccccc2)o1 (stereo unspecified) returned HER2 expr 66K inactive, S1P1 ag pot 111.4, TNAP act mid DEA inactive, BAP1 inh inactive and Hsp90 block inactive.
Screening Cc1sc2ncnc(Sc3nnnn3-c3ccc(Cl)cc3)c2c1C returned HER2 expr 66K -13.3, S1P1 ag pot inactive, TNAP act mid DEA inactive and Hsp90 block inactive.
Cn1c(SC2=CS(=O)(=O)c3ccccc32)nc2ccccc21 was read as SK-BR-3 tox 24h inactive, HER2 expr 66K -22, S1P1 ag pot inactive, TNAP act mid DEA inactive, BAP1 inh inactive and Hsp90 block inactive.
`COCCCN1C(=O)C(=O)/C(=C(/O)c2ccc(C)cc2)C1c1ccccc1` (stereo unspecified) gave SK-BR-3 tox 24h inactive, HER2 expr 66K inactive, S1P1 ag pot inactive, TNAP act mid DEA inactive, BAP1 inh inactive and Hsp90 block inactive.
Screening NC(CC(=O)O)c1cccc(OCc2ccccc2)c1 (stereo unspecified) returned HER2 expr 66K inactive, S1P1 ag pot inactive, TNAP act mid DEA inactive, BAP1 inh inactive and Hsp90 block inactive.
`CCc1ccc(-c2nc(CN3CCC(C(=O)N4CCN(c5ccccc5)CC4)CC3)c(C)o2)cc1` gave HER2 expr 66K -15, S1P1 ag pot inactive, TNAP act mid DEA inactive, BAP1 inh inactive and Hsp90 block inactive.
CCOC(=O)c1c(-c2cccs2)csc1NC(=O)c1ccco1 was read as SK-BR-3 tox 24h inactive, HER2 expr 66K -28.0, S1P1 ag pot inactive, TNAP act mid DEA inactive and Hsp90 block inactive.
`Cc1cc(-c2ccccc2)nc(=O)[nH]1` gave SK-BR-3 tox 24h inactive, HER2 expr 66K -18, S1P1 ag pot inactive, TNAP act mid DEA inactive, BAP1 inh inactive and Hsp90 block inactive.
Screening Cn1cc(Cl)c(C(=O)NC2CCCC2)n1 returned HER2 expr 66K inactive, S1P1 ag pot inactive, TNAP act mid DEA inactive, BAP1 inh inactive and Hsp90 block inactive.
Screening NC(N)=NC(N)=Nc1ccccc1 returned BAP1 inh inactive and Hsp90 block inactive.
For O=C(C1CCC(=O)N1Cc1cccnc1)N1CCN(c2ccc(F)cc2)CC1 (stereo unspecified) the results were HER2 expr 66K inactive, S1P1 ag pot inactive, TNAP act mid DEA inactive, BAP1 inh inactive and Hsp90 block inactive.
Screening Cn1c2c(c(=O)n(C)c1=O)CN(CCN1CCNCC1)CN2 returned HER2 expr 66K inactive, S1P1 ag pot inactive, TNAP act mid DEA inactive, BAP1 inh inactive and Hsp90 block inactive.
Cc1sc2ncnc(OCC(=O)N3CCN(S(=O)(=O)c4ccc(Cl)cc4)CC3)c2c1C was read as SK-BR-3 tox 24h inactive, HER2 expr 66K inactive, S1P1 ag pot inactive, TNAP act mid DEA inactive, BAP1 inh inactive and Hsp90 block inactive.
Screening COC(=O)c1cc(N2C(=O)C3C(C2=O)C2(C)C=CC3(C)O2)ccc1Cl (stereo unspecified) returned HER2 expr 66K inactive, S1P1 ag pot inactive, TNAP act mid DEA inactive and Hsp90 block inactive.
Screening C=C(C)C1CC=C(C(=O)O)CC1 (stereo unspecified) returned BAP1 inh inactive and Hsp90 block inactive.
`CCCCCNC(=O)c1ccc2c(=O)[nH]c3c(C(=O)NCC4CCCO4)sc(=S)n3c2c1` (stereo unspecified) gave HER2 expr 66K inactive, S1P1 ag pot inactive, TNAP act mid DEA inactive, BAP1 inh inactive and Hsp90 block inactive.
CCN1CCn2c1nc(N1CCCCC1)nc2=O was read as SK-BR-3 tox 24h inactive, S1P1 ag pot inactive, TNAP act mid DEA inactive, BAP1 inh inactive and Hsp90 block inactive.
For CCOc1ccc(CNc2ccc3c(c2)ncn3C)cc1 the results were SK-BR-3 tox 24h inactive, HER2 expr 66K -17, S1P1 ag pot inactive, TNAP act mid DEA inactive, BAP1 inh inactive and Hsp90 block inactive.
COC(=O)c1ccc2c(c1)SC1=C(CCCC1=O)N2 was read as SK-BR-3 tox 24h inactive, HER2 expr 66K inactive, S1P1 ag pot inactive, TNAP act mid DEA inactive and Hsp90 block 84.6.
COc1ccc(-c2noc(CCC(N)=O)n2)cc1OC was read as SK-BR-3 tox 24h inactive, HER2 expr 66K inactive, S1P1 ag pot inactive, TNAP act mid DEA inactive, BAP1 inh inactive and Hsp90 block inactive.

High-throughput results: PubChem BioAssay, several laboratories
